High-throughput results as filed in PubChem BioAssay.
ClpP mod – qHTS Assay for Activators of ClpP; ATP-dependent Clp protease proteolytic subunit (Bacillus subtilis (strain 168)), P80244; purified B. subtilis ClpP, FRET peptide cleavage, 20 min; Potency, µM (doses to about 57.5 µM), for inactives: at the highest dose activity change, negative = active; 340,000 tested, 1.9% active; active = well fitted falling curve with a large enough effect; inconclusive = small, poorly fitted or top-dose-only effect; inactive = no such curve, though single readings can be large or run the other way; also: potency is read from the fitted curve at half-maximal effect; the source files actives as falling curves though it sought activators and does not explain the sign; nearly all actives have a fitted effect of over 65% in size
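FRET quenching reversal measured ClpP activation: 10 microg/mL B. subtilis ClpP at pH 8 with the FRET-FV decapeptide, read at 430 nm after 320 nm excitation. The 20-min minus 0-min signal was scaled between DMSO/no-enzyme wells and ADEP (5.8 microM final).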
p53 reactivation – mutant p53 re-activation in reporter cells | H1299 p53-A138V BP100-luciferase reporter, luminescence, 24 h | Potency, µM (top dose mostly 92.2 µM), without a hit: at the top dose activity change, positive = activation, usual class: activators | 320,000 tested, 0.063% active | AID 504706; active = well fitted activation curve with a large enough effect; inconclusive = small, poorly fitted or top-dose-only effect; inactive = no such curve, though single readings can be large or run the other way; also: potency is read from the fitted curve at half-maximal effect; % of control where 0% means no effect; nearly all actives have a fitted effect of over 45% in size
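H1299 (p53-null), stable ts p53-A138V + BP100-Luc; 1000 cells/well, Opti-MEM/10% FBS; cpd 4 pt, 1:5; 24 h, 37 deg C, 5% CO2; detection reagent 10 min RT; luminescence.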
Menin MLL FP TR – inhibitors of human menin-MLL interaction, mutant MLL peptide; AID 1768; Potency, µM (doses to about 61.6 µM), inactives show top-dose FP activity change, negative = inhibition, hits mostly inhibitors; O00255; Menin + Texas Red MLL mutant peptide, fluorescence polarization; 270,000 tested, 0.23% active; active = well fitted inhibition curve with a large enough effect in the polarisation, with a control signal flat, not every such curve was filed as active; inconclusive = small, poorly fitted or top-dose-only effect, or effect the other way, or a change in a side signal; inactive = no such curve, though single readings can be large or run the other way; the % refers to the polarisation; also: potency is read from the fitted curve at half-maximal effect; % of control where 0% means no effect
Target sequence (O00255 whole entry, looked up): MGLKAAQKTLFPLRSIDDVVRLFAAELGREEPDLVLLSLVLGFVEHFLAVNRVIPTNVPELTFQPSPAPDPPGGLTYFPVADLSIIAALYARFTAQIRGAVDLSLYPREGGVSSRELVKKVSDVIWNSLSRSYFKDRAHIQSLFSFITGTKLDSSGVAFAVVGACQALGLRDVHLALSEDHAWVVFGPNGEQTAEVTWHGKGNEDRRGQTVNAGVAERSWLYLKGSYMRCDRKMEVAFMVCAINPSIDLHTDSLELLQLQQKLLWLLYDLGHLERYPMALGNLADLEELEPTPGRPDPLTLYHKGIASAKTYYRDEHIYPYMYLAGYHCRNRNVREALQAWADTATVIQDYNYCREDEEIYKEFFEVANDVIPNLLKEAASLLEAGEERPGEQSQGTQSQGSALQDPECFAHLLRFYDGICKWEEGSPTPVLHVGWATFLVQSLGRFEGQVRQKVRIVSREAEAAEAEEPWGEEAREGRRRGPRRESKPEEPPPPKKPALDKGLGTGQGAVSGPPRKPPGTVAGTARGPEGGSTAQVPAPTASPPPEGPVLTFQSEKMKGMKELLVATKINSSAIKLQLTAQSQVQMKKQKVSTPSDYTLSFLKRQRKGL
Menin MLL FP FL – displaces fluorescein MLL peptide from human menin; Fluorescence polarization, fluorescein-MLL peptide displacement from menin; FP activity change, % at 61.4 µM; 290,000 tested, under 10 active; AID 1766; active = well fitted curve in the direction sought with a large enough effect in the polarisation, not every such curve was filed as active; inconclusive = small, poorly fitted or top-dose-only effect, or effect the other way, or a change in a side signal; inactive = no such curve, though single readings can be large or run the other way; the % refers to the polarisation; also: % of control where 0% means no effect
CXXC DNA block – MLL CXXC-DNA interaction inhibition. Q03164. MLL-CXXC / FITC-HOXA9 DNA fluorescence polarization. Potency, µM (series often up to 115 µM), for inactives: top-dose activity change, negative = inhibition, hits mostly inhibitors. 290,000 tested, 0.037% active; active = well fitted inhibition curve with a large enough effect in the polarisation, with a control signal flat, not every such curve was filed as active; inconclusive = small, poorly fitted or top-dose-only effect, or effect the other way, or a change in a side signal; inactive = no such curve, though single readings can be large or run the other way; the % refers to the polarisation; also: potency is read from the fitted curve at half-maximal effect
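Steps: dispense CXXC domain solution (7 uM) → pin compounds or unlabeled HOX-A9 DNA control → 5 min ambient → add FLSN-HOX-A9 solution (50 nM) → spin → 30 min ambient → fluorescence polarization. Tris pH 7.5/NaCl/DTT/BSA buffer.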
Starred values were filed as active, the others as inactive; ? = inconclusive; / = no result given; [ ] = dose if it differs, or a comment. Many of the other results were omitted from the sample, so hits are more common in it than they were.

SMILES	ClpP mod	p53 reactivation	Menin MLL FP TR	Menin MLL FP FL	CXXC DNA block
CN(C)c1ccc(/C=C/c2ccnc3ccc(O)cc23)cc1	-2.9%	/	/	/	/
Cc1cc(C)n(-c2nc(C)c(C)c(=O)n2CC(=O)Nc2ccc(OC(F)(F)F)cc2)n1	2.7%	/	/	/	/
CCCNC(=O)Cn1c(=O)/c(=C/c2ccc(-c3cccc([N+](=O)[O-])c3)o2)s/c1=C\C(=O)C(C)(C)C	-6.3%	/	/	/	/
CC(C)c1ccc(NC(=O)CSC2=Nc3ccccc3C3=NC(CC(=O)NCc4ccco4)C(=O)N23)cc1 (stereo not given)	-2.5%	/	/	/	/
Nc1c(S(=O)(=O)c2ccccc2)c2nc3ccccc3nc2n1/N=C/c1cccc(O)c1	10µM*	3.3%	-5.0%	-0.4	-3.0%
O=C(O)C(SC(C(=O)O)c1ccccc1)c1ccccc1 (stereo not given)	28.2µM*	/	/	/	/
Nc1ccc2nc(-c3cccs3)[nH]c2c1	10µM*	?	-12.2%	3.0	-3.8%
Cc1ccc2cc(C#N)c(NCc3ccco3)nc2c1	25.1µM*	?	7.4%	2.5	-0.7%
Cc1ccc(C2Nc3ccc4ccccc4c3C3=C2C(=O)CC(C)(C)C3)o1 (stereo not given)	14.1µM*	15.1%	39.7%	1.8	19.0%
c1ncc(-c2ccoc2)c(NC2CC2)n1	/	/	-0.3%	?	/
COc1ccc(C2Nc3ccccc3C(=O)N2c2ccc(F)cc2)cc1COc1ccc(NC(C)=O)cc1 (stereo not given)	4.5%	/	/	/	/
COc1c(N)c2ccccc2[nH]c1=O	31.6µM*	-3.6%	25.1%	5.5	0.9%
COc1ccc(OC)c(/C=N/NC(=O)CCCC(=O)Nc2cccc(Br)c2)c1	25.1µM*	-7.3%	40.5%	-0.3	-7.0%
Cc1ccc(S(=O)(=O)C2(C(=O)Nc3ccc(Cl)c(C(F)(F)F)c3)CC2)cc1	-0.7%	/	/	/	/
CCCCCCCCCCCC(=O)OCC(O)CO (stereo not given)	/	/	-2.8%	3.6	11.9%
c1ccc2c(c1)nnn2Cc1nnc2sc(-c3ccc4c(c3)OCCO4)nn12	31.6µM*	5.5%	-12.8%	2.7	0.0%
O=C(Cn1c(=O)oc2ccccc21)Nc1ccc(Cl)cc1Cl	1.5%	1.3%	31.6µM*	-1.4	43.7%
Cc1nnc2c3ccccc3c(-c3cccc4ccccc34)nn12	-2.8%	-0.8%	-2.7%	4.8	-1.4%
CCCN1CCN(C(=O)Cn2c(-c3cccs3)cc3ccccc32)CC1	31.6µM*	/	/	/	/
O=C(COC(=O)CCC1CCCC1)Nc1nc2c(F)c(F)c(F)cc2s1	/	0.8%	25.1µM*	10.1	1.4%
CC1(C)CC(=O)c2c(nc3ccccc3c2N)C1	31.6µM*	-4.2%	1.5%	-1.5	11.7%
Cc1ccc(C(=O)C[n+]2cccc3cccc(O)c32)cc1	-3.6%	/	/	/	/
CN1CCN(C(=O)Cn2c(-c3cccs3)cc3ccccc32)CC1	28.2µM*	/	/	/	/
COc1ccccc1-c1cc(C(=O)Nc2ccc(F)cc2F)no1	?	?	11.2µM*	4.6	-9.8%
O=C(c1ccc(F)c(S(=O)(=O)N2CCOCC2)c1)N1CCN(c2ccc(F)cc2)CC1	0.3%	2.9%	/	/	/
SMILES	ClpP mod	p53 reactivation	Menin MLL FP TR	Menin MLL FP FL	CXXC DNA block
CCOc1ccc(NS(=O)(=O)c2ccc(C(=O)N3CC(C)OC(C)C3)cc2)cc1 (stereo not given)	0.8%	-4.3%	/	/	/
Nc1nc(=S)c2n[nH]nc2[nH]1	6.4%	/	/	/	/
CCOc1ccc(CNC(=O)CCS(=O)(=O)Cc2ccccc2C)cc1OC	1.9%	0.8%	-16.6%	-0.7	-3.5%
C/C(=N\NC(=O)c1nc2ccccn2c1C)c1ccc2c(c1)OCO2	-2.5%	21.7%	8.6%	7.2	-13.8%
NC(=S)NNC(=O)Nc1ccc(Cl)c(Cl)c1	22.4µM*	-7.8%	-0.8%	1.6	-1.3%
COC(=O)c1ccccc1NC(=O)c1ccc(COc2ccc3c(c2)CCC3)cc1	?	-7.2%	0.4%	-0.9	-0.6%
Cc1ccc(NC(=O)CN2C(=O)C3(SCC(=O)N3c3ccc(F)c(F)c3)c3ccccc32)c(C)c1 (stereo not given)	0.1%	/	/	/	/
COc1ccccc1NC(=O)N(CCCN1CCOCC1)Cc1cc2cc3c(cc2[nH]c1=O)OCO3	20µM*	-16.6%	3.3%	-5.6	-0.5%
Cc1ccc2[nH]c(=O)c(CNC(C)(C)C)cc2c1	14.1µM*	0.1%	-9.1%	-5.4	0.8%
COc1cc2[nH]c(=O)n(CCC(=O)NCc3cccnc3)c(=O)c2cc1OC	28.2µM*	-8.3%	-7.0%	2.0	6.4%
CCOc1ccc(Nc2oc(-c3ccco3)nc2C#N)cc1	-26.7%	2.7%	2.9%	3.4	-0.6%
c1ccc(Nc2nc(NCc3ccco3)nc3nccnc23)cc1	-0.7%	/	/	/	/
S=c1ncc2n[nH]nc2[nH]1	2.0%	/	/	/	/
CCOC(=O)C1=C(C)NC2=C(C(=O)CCC2)C1c1cn(Cc2ccc(Cl)cc2Cl)nc1-c1ccccc1 (stereo not given)	28.2µM*	-23.9%	19.6%	1.3	-4.0%
COc1ccc2[nH]c(C)cc2c1	-10.5%	/	/	/	/
CCOc1ccc(C(=O)N(Cc2ccc(OC)cc2)Cc2cc3cc(OC)ccc3[nH]c2=O)cc1	31.6µM*	1.2%	/	3.2	15.5%
O=C(COc1ccccc1C(=O)Nc1ccccc1)Nc1cccc(Cl)c1	-2.7%	/	/	/	/
CC1(C)CC2CC(C)(CN2C(=O)COC(=O)CNC(=O)c2ccc(Cl)c(Cl)c2)C1 (stereo not given)	25.1µM*	1.5%	-2.2%	-1.1	0.3%
O=C(COC(=O)c1cccc(F)c1)Nc1cccnc1Cl	25.1µM*	-2.2%	-1.4%	1.3	-1.9%
COCCCNC(=O)/C(C#N)=C/c1c(N2CCN(C)CC2)nc2c(C)cccn2c1=O	-13.2%	3.8%	15.1%	-10.3	4.6%
COc1ccc(C2=NC(c3ccc(Cl)cc3)C(c3ccc(Cl)cc3)N2C(=O)N2CCNC(=O)C2)c(OC(C)C)c1 (stereo not given)	/	/	22.3%	-0.9	/
O=c1oc2cc(O)ccc2cc1-c1nc2c(s1)CCc1ccccc1-2	20µM*	1.8%	?	?	?
CCOc1ccccc1NC(=O)c1cc(S(=O)(=O)N2CCOCC2)cn1C	-2.0%	/	/	/	/
CCN1C(=O)C(CC(=O)NCCc2ccccc2)N(NC(=O)c2cccnc2)C1=S (stereo not given)	1.9%	3.7%	14.5%	0.9	3.6%
Oc1cc(-n2cccn2)c(O)cc1-n1cccn1	28.2µM*	-10.0%	?	?	24.3%
CCCCCC(=O)Nc1cc(N(C)C)nc2ccccc12	28.2µM*	-6.6%	4.6%	1.8	4.8%
O=C(c1cccc(C(=O)N2CCN(Cc3ccccc3)CC2)c1)N1CCN(Cc2ccccc2)CC1	-2.5%	7.9%	?	-3.2	12.7%
